Some test systems named below: RIOK1; RIOK2; RIOK3; RIPK1; RIPK2; RIPK4; RIPK5; ROCK1; ROCK2; ROS1.
Conditions in all cases: concentration: 1 μM,replicates: in singlicate; n = 1
Assay [1] relates to RPS6KA4(Kin.Dom.1-N-terminal).
The test system of assay [2] is RPS6KA4(Kin.Dom.2-C-terminal).
The test system of assay [3] is RPS6KA5(Kin.Dom.1-N-terminal).
Assay [4] has as its system RPS6KA5(Kin.Dom.2-C-terminal).
The subject of assay [5] is T1, RSK1(Kin.Dom.1-N-terminal).
T1 construct: gene RPS6KA1

The subject of assay [6] is T2, RSK1(Kin.Dom.2-C-terminal).
T2 construct: gene RPS6KA1

Assay [7] concerns T3, RSK2(Kin.Dom.1-N-terminal).
T3 construct: gene RPS6KA3

The test system of assay [8] is T4, RSK2(Kin.Dom.2-C-terminal).
T4 construct: gene RPS6KA3

The test system of assay [9] is T5, RSK3(Kin.Dom.1-N-terminal).
T5 construct: gene RPS6KA2

Assay [10] deals with T6, RSK3(Kin.Dom.2-C-terminal).
T6 construct: gene RPS6KA2

Experimental findings from paper PMC5540273 (PLoS ONE, 2017) are described below.
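Further: KINOMEscan kinase panel screen.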

Consider `C[C@@H]1CNc2c(sc3ccc4nc(-c5ccc(O)cc5)ccc4c23)C(=O)N1`, for which the “%Inh” value in the assay on RIOK1 worked out at 0%; with RIOK2, 18%; in the assay on RIOK3 it was 3%; in the assay with RIPK1, 0%; in the assay on RIPK2, 27%; with RIPK4, 3%. In addition, the “%Inh” value in the assay with RIPK5 is listed as 27%; in the assay with ROCK1, 65%; in the assay on ROCK2 it was 51%; in the assay on ROS1, 0%; in assay [1] it was 6%; in assay [2] it was 98.8%. The “%Inh” value in [3] is reported as 2%; in assay [4], 17%; in assay [5], 6%; in [6] it was 12%; in assay [7], 58%; in assay [8], 70%. Also, the “%Inh” value in assay [9] was 12%; in assay [10], 47%.

Regarding `CC(=O)Nc1nc2cnc(Nc3cc(NC(=O)c4cccc(CC(C)(C)C#N)c4)ccc3C)nc2s1`, the “%Inh” value worked out at 0% with RIOK1; 22% in the assay on RIOK2; 0% in the assay with RIOK3; 0% in the assay on RIPK1; 0% with RIPK2; 25% with RIPK4. Moreover, the “%Inh” value is 0% with RIPK5; 19% in the assay on ROCK1; 0% in the assay with ROCK2; 6% in the assay on ROS1; 0% in assay [1]; 2% in assay [2]. The “%Inh” value is given as 13% in assay [3]; 0% in assay [4]; 5% in assay [5]; 0% in [6]; 0% in assay [7]; 26% in [8]. In addition, the “%Inh” value in assay [9] and in assay [10] was 0% each time.

For `CN(c1cccc(CNc2nc(Nc3ccc4c(c3)CC(=O)N4)ncc2C(F)(F)F)c1)S(C)(=O)=O`, the “%Inh” value worked out at 78% with RIOK1; 19% in the assay with RIOK2; 70% in the assay with RIOK3; 3% with RIPK1; 0% in the assay on RIPK2; 0% in the assay with RIPK4. The “%Inh” value is recorded as 16% with RIPK5; 0% in the assay with ROCK1; 17% in the assay with ROCK2; 89% in the assay on ROS1; 48% in assay [1]; 3% in assay [2]. Further, the “%Inh” value is given as 12% in [3]; 20% in assay [4]; 67% in assay [5]; 13% in [6]; 87% in assay [7]; 23% in [8]. For the same compound, the results for the “%Inh” value in assay [9] and in assay [10] were 78% and 27%, respectively.

Turning to `O=C(Nc1n[nH]c2cc(-c3ccco3)ccc12)C1CC1` [SB-737447], the “%Inh” value is reported as 81% in the assay on RIOK1; 10% in the assay with RIOK2; 79% in the assay on RIOK3; 13% with RIPK1; 0% with RIPK2; 36% in the assay on RIPK4. Further, the “%Inh” value in the assay on RIPK5 is 3%; in the assay with ROCK1, 0%; in the assay with ROCK2 it was 0%; in the assay on ROS1, 2%; in [1] it was 0%; in [2], 18%. Also, the “%Inh” value in assay [3] stood at 0%; in assay [4] it was 23%; in [5] it was 16%; in [6] it was 0%; in assay [7], 22%; in assay [8] it was 0%. The “%Inh” value turned out to be 18% in assay [9] and 0% in assay [10].

Take `COC(=O)c1cccc(NC(=O)NC2CCN(c3ccnc(Nc4cc(OC)c(OC)c(OC)c4)n3)C2)c1` (centres unmarked) [GSK1379767]: the “%Inh” value came to 70% in the assay on RIOK1; 0% with RIOK2; 67% in the assay on RIOK3; 23% in the assay on RIPK1; 24% with RIPK2; 26% in the assay with RIPK4. Besides, the “%Inh” value in the assay on RIPK5 amounted to 0%; with ROCK1 it was 24%; in the assay on ROCK2, 20%; with ROS1, 30%; in assay [1], 0%; in [2], 0%. Moreover, the “%Inh” value in [3] is 0%; in assay [4], 30%; in [5], 21%; in assay [6], 5%; in assay [7] it was 7%; in [8], 1%. The results for the “%Inh” value in assay [9] and in [10] were 9% and 29%, respectively.

`Cn1ccc2ncnc(Oc3ccc(NC(=O)Nc4ccnc(C(F)(F)F)c4)c(Cl)c3)c21`: the “%Inh” value in the assay on RIOK1 came out at 0%; with RIOK2, 19%; with RIOK3 it was 6%; in the assay with RIPK1, 0%; with RIPK2 it was 0%; with RIPK4 it was 0%. Further, the “%Inh” value in the assay with RIPK5 turned out to be 0%; in the assay on ROCK1 it was 17%; with ROCK2 it was 0%; in the assay on ROS1, 0%; in assay [1] it was 0%; in [2] it was 7%. Further, the “%Inh” value was 3% in assay [3]; 7% in assay [4]; 0% in assay [5]; 9% in assay [6]; 0% in assay [7]; 35% in [8]. For the same compound, the “%Inh” value is recorded as 0% in assay [9] and 1% in [10].

For `NC(=O)c1ccc(-c2cc3ncnc(SCC(=O)O)c3s2)cc1`, the “%Inh” value with RIOK1 came to 0%; with RIOK2 it was 0%; with RIOK3, 19%; in the assay on RIPK1, 0%; in the assay on RIPK2, 18%; in the assay with RIPK4, 3%. The “%Inh” value is 0% in the assay with RIPK5; 0% in the assay on ROCK1; 0% in the assay with ROCK2; 0% with ROS1; 0% in [1]; 24% in assay [2]. Further, the “%Inh” value was found to be 7% in assay [3]; 0% in assay [4]; 0% in [5]; 0% in [6]; 1% in [7]; 0% in assay [8]. The “%Inh” value in assay [9] amounted to 2%; in [10], 7%.

As for `CN1CCN(CCNc2nc3cc(Oc4ccc(NC(=O)Nc5cc(C(F)(F)F)ccc5F)cc4)ccc3[nH]2)CC1.Cl.Cl` [GW768504], the “%Inh” value was found to be 0% in the assay on RIOK1; 0% with RIOK2; 8% with RIOK3; 2% in the assay with RIPK1; 1% with RIPK2; 0% with RIPK4. Besides, the “%Inh” value in the assay on RIPK5 is 3%; in the assay with ROCK1, 48%; in the assay with ROCK2, 0%; with ROS1, 16%; in assay [1] it was 5%; in [2], 0%. For the same compound, the “%Inh” value came out at 0% in [3]; 1% in assay [4]; 7% in assay [5]; 28% in assay [6]; 0% in assay [7]; 0% in assay [8]. Also, the “%Inh” value in assay [9] was 0%; in assay [10] it was 8%.

With `CS(=O)(=O)Nc1ccc(-c2ccnc3[nH]ccc23)cc1` [GSK993273], the “%Inh” value in the assay on RIOK1 is 98.6%; with RIOK2, 67%; in the assay on RIOK3, 93.9%; in the assay with RIPK1, 0%; in the assay on RIPK2, 18%; in the assay with RIPK4, 30%. The “%Inh” value in the assay with RIPK5 is 0%; with ROCK1, 98.5%; with ROCK2 it was 98.4%; in the assay on ROS1, 9%; in assay [1] it was 0%; in [2], 94.1%. Besides, the “%Inh” value in assay [3] is 0%; in assay [4], 86%; in assay [5], 17%; in assay [6], 55%; in assay [7], 35%; in assay [8] it was 29%. Besides, the “%Inh” value came out at 19% in [9] and 54% in assay [10].

In the case of `Cn1cc(-c2cccc3c(N)c(C(N)=O)nnc23)cn1`, the “%Inh” value with RIOK1 came out at 36%; with RIOK2, 52%; with RIOK3 it was 60%; in the assay on RIPK1 it was 3%; in the assay on RIPK2, 3%; in the assay with RIPK4, 37%. Moreover, the “%Inh” value with RIPK5 was 17%; with ROCK1, 11%; in the assay with ROCK2 it was 20%; in the assay on ROS1, 6%; in assay [1], 53%; in [2] it was 30%. Besides, the “%Inh” value was determined as 21% in assay [3]; 13% in [4]; 0% in assay [5]; 0% in assay [6]; 23% in [7]; 44% in assay [8]. The “%Inh” value in assay [9] came to 21%; in [10], 0%.
